Compound activity as filed in PubChem.
MazF activator = activators of E. coli MazEF toxin-antitoxin RNase. FAM/BHQ RNA-DNA oligo cleavage fluorescence, 5 h. activation, % at 20 µM. 350,000 tested, 0.32% active; in the data active = activation above about 50%
Target sequence (P0AE70 whole entry, looked up): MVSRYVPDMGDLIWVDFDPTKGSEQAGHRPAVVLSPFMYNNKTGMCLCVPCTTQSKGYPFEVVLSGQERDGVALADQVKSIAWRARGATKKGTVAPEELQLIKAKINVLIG
BoNT-A LC inh2 = BoNT A light chain protease inhibition. inhibition, % at 10 µM. 360,000 tested, 0.17% active. AID 588499. multiplex microsphere protease substrate cleavage, flow cytometry
Anthrax LF prot = inhibitors of Bacillus anthracis lethal factor protease | P15917 | multiplex microsphere protease cleavage assay, LF | 360,000 tested, 0.12% active | inhibition, % at 10 µM
BoNT-F LC inh = inhibitors of Botulinum neurotoxin F light chain protease; Multiplex microsphere protease cleavage assay, flow cytometry; inhibition, % at 10 µM; 360,000 tested, 0.22% active; AID 588497; in the data active = inhibition above about 35%, passing the limit was not always enough; inconclusive = no clear call, values can overlap the other calls
Bead autofluor = compound fluorescence in toxin protease inhibitor counterscreen; fluorescence intensity (concentration not given with the values); 360,000 tested, 3.1% active; compound autofluorescence counterscreen, microsphere flow cytometry; active compounds read high; in the data active = fluorescence intensity above about 16000; inconclusive = no clear call, values can overlap the other calls
Numbers stand for hits; – = inactive; ? = inconclusive; · = no result shown. Rows were chosen to be rich in hits. Some 3.7% of all compounds tested hit in one or more screens of this group. Cut-off read from the data, not from the text of the source, unless noted: active = inhibition above about 30%; inconclusive = no clear call, values can overlap the other calls; inactive = below that.

SMILES	MazF activator	BoNT-A LC inh2	Anthrax LF prot	BoNT-F LC inh	Bead autofluor
O=C(CSc1nc(C2CC2)nc2ccccc12)N1c2ccccc2Sc2ccccc21	–	–	–	–	22153
CCCn1c(C(C)NC(=O)c2ccccc2)nc2ccccc21 (stereo not drawn)	–	–	–	–	–
COc1cc(CN2C[C@@H](CO)O[C@@H](n3cnc4c(NCc5ccco5)ncnc43)C2)cc(OC)c1OC	·	–	–	–	–
Cc1ccc(C(=C2C3C=CC2C2C(=O)NC(=O)C32)c2ccc(C)cc2)cc1 (stereo not drawn)	–	–	–	–	20213
CCNC(=O)C1(C)CCCN1C(=O)c1cc(OC)c(OC)c(OC)c1 (stereo not drawn)	·	–	–	–	–
Cc1nnc(SCC(=O)Nc2nc(C(C)(C)C)cs2)s1	–	?	–	–	21050
CCOc1ccc(C(=O)Nc2nnc(C)s2)cc1OCC	–	?	–	–	20767
COC(=O)[C@]12CCCCC=C1N(Cc1ccc(Cl)cc1Cl)C(=O)[C@H](CC(=O)N1CCN(C(=O)c3ccco3)CC1)C2	·	–	–	–	–
c1ccc(-c2nnc3n2N=C(c2ccc4c(c2)OCO4)CS3)nc1	–	–	–	–	18035
O=C(CSCC(=O)N1CCCCC1)OCC(=O)c1c[nH]c2ccccc12	–	33.2	47.3	–	–
CCN1C(=O)/C(=C2/C=CC=CN2C)SC1=S	–	–	–	–	23187
Cc1ccc2c(c1)sc1nc(=O)n(-c3ccc(Cl)cc3)c(=O)n12	–	–	–	–	19455
CCN1C(=O)/C(=C\N(C)C)c2ccccc21	–	–	–	–	–
O=C(CSc1ncccn1)n1c2c(c3ccccc31)CCCC2	–	–	–	–	18875
O=[N+]([O-])c1ccc(N2CCCCCC2)c2nonc12	–	53	–	115	–
COc1cccc(OCc2nnc(SCc3cc(=O)[nH]c4ccccc34)o2)c1	–	–	–	–	–
COc1cccc(CNc2nc(NC(C)C)nc3ccsc23)c1	·	–	–	–	–
Cc1ccc(CC2(c3ccccc3)NC(=O)NC2=O)cc1 (stereo not drawn)	–	–	–	–	–
COc1ccc(/C=C2/CSC/C(=C/c3ccc(OC)c(OC)c3)C2=O)cc1OC	–	–	–	–	–
CC1(C)CC(=O)C2=C(C1)OC(N)=C(C#N)[C@@H]2c1ccccc1[N+](=O)[O-]	78.3	·	·	·	·
Cc1occc1C(=O)NNC(=S)Nc1ccccc1C(F)(F)F	–	–	–	–	–
CCN(CC)S(=O)(=O)c1ccc(C(=O)NCc2cccs2)cc1	–	–	–	–	21571
Cc1cccc(C)c1NC(=O)C(c1ccccc1)N1CCN(c2ccc(C(F)(F)F)cn2)CC1 (stereo not drawn)	·	–	–	–	–
COc1ccccc1NC(=O)c1ccc(CN(c2cc(Cl)ccc2C)S(=O)(=O)c2ccccc2)cc1	–	–	–	–	–
COCc1nnc(NC(=O)CSc2ccccc2)s1	–	–	–	–	22373
SMILES	MazF activator	BoNT-A LC inh2	Anthrax LF prot	BoNT-F LC inh	Bead autofluor
CCOC(=O)c1cnn(-c2cccc(Cl)c2)c1N	–	–	–	–	16767
C/C(CCC(C)C)=N\NS(=O)(=O)c1ccc(C)c([N+](=O)[O-])c1	82	–	–	–	–
COc1cc(C(=O)NCCc2ccc3c(c2)OCCO3)ccc1OCC(=O)N1CCOCC1	–	–	–	–	16542
Cn1c(SCC(=O)N/N=C/C=C/c2ccccc2[N+](=O)[O-])nc2ccccc21	–	–	–	–	–
Cc1cccc(C(=O)Nc2sc(C)c(-c3ccccc3)c2C#N)c1	–	–	–	–	–
O=C1NC(Cc2ccccc2)c2nc3ccc(Cl)cc3c(=O)n2-c2ncccc21 (stereo not drawn)	–	–	–	–	–
CN1CCn2cnc(C(=O)NCCCCCNC(=O)OC(C)(C)C)c2C1=O	–	–	–	–	–
COc1cccc(OCCCn2cc(/C=C3/C(=N)N4C=C(C)SC4=NC3=O)c3ccccc32)c1	–	50	–	–	24218
O=C(Nc1cccnc1)c1cc2c(ccc3ccccc32)o1	–	–	–	–	23266
CCOC(=O)/C(C#N)=N/Nc1ccccc1OC	65	–	–	–	–
